MazF activator – activators of E. coli MazEF toxin-antitoxin RNase, primary screen, biochemical, fluorescence, uHTS; Endoribonuclease toxin MazF (Escherichia coli (strain K12)), P0AE70; FAM/BHQ RNA-DNA oligo cleavage fluorescence, 5 h; activation, % at 20 µM; 350,000 tested, 0.32% active; AID 504720, 2011; in the data active = activation above about 50%
PfHsp40 yeast – rescue of yeast from PfHsp40 toxicity, primary screen, S. cerevisiae, ATP luminescence; growth rescue, % at 12.5 µM; 340,000 tested, 0.68% active; S. cerevisiae expressing PfHsp40, growth rescue; in the data active = growth rescue above about 28%, passing the limit was not always enough; inconclusive = no clear call, values can overlap the other calls;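 note: yeast W303a lacking pdr1 and pdr3 grown in galactose medium; growth measured after three days at 30 °C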
BoNT-A LC inh2 – BoNT/A light chain protease inhibitors, primary screen, biochemical, flow cytometry, MLPCN library | 360,000 tested, 0.17% active | inhibition, % at 10 µM | AID 588499, 2011 | multiplex microsphere protease substrate cleavage | Botulinum neurotoxin type A light chain protease (Clostridium botulinum A str. ATCC 3502); note: plate controls were buffer without enzyme for full effect and enzyme alone for no effect
Autofluor counter – compound fluorescence in toxin protease inhibitor counterscreen; compound autofluorescence counterscreen, microsphere flow cytometry; active compounds read high; fluorescence intensity (concentration not given with the values); 360,000 tested, 3.1% active; in the data active = fluorescence intensity above about 16000; inconclusive = no clear call, values can overlap the other calls
BoNT F protease – BoNT/F light chain protease inhibitors, primary screen, biochemical, flow cytometry, MLPCN library; inhibition, % at 10 µM; 360,000 tested, 0.22% active; Multiplex microsphere protease cleavage assay; AID 588497, 2011; in the data active = inhibition above about 35%, passing the limit was not always enough; inconclusive = no clear call, values can overlap the other calls; note: plate controls were buffer without enzyme for full effect and enzyme alone for no effect
Anthrax LF prot – Bacillus anthracis LF protease inhibitors, primary screen, biochemical, multiplex microsphere, MLPCN library. Lethal factor (Bacillus anthracis), P15917. multiplex microsphere protease cleavage assay. inhibition, % at 10 µM. 360,000 tested, 0.12% active; note: plate controls were buffer without enzyme for full effect and enzyme alone for no effect
Numbers without * were called inactive; i = inactive; ? = inconclusive; . = not tested or not shown. Shown are actives, neighbours in structure and some others; about 4.3% of the full set was active somewhere. Cut-off read from the data, not from the text of the source, unless noted: active = inhibition above about 30%; inconclusive = no clear call, values can overlap the other calls; inactive = below that.

SMILES	MazF activator	PfHsp40 yeast	BoNT-A LC inh2	Autofluor counter	BoNT F protease	Anthrax LF prot
COc1ccc(S(=O)(=O)N2CCN(C(=O)NCc3ccc(C)cc3)CC2)cc1	5.0	-0.5	-1.8	3733	2.1	2.5
COC(=O)c1ccc(-n2nc(C(F)(F)F)c3c2-c2ccoc2CC3)cc1	-17.1	2.7	-1.2	4835	7.7	-2.3
COc1cc2cc(CN(CCO)S(=O)(=O)c3ccccc3Cl)c(=O)[nH]c2cc1OC	1.1	1.0	?	16702*	-1.7	-1.6
O=S(=O)(/N=C(/c1ccccc1)N1CCCCCC1)c1ccccc1	-13.8	-1.7	-1.6	4126	1.9	-3.4
C=CCn1c(SCC(=O)Nc2ccccc2OC)nnc1-c1ccccn1	7.8	-0.5	-0.9	16901*	-0.8	-1.1
O=C(CN(Cc1ccccc1)S(=O)(=O)c1ccc2c(c1)OCCO2)N/N=C/c1ccc(F)cc1	-5.9	1.9	-0.4	9995	-3.2	-5.8
Cc1cc(C(=O)CN(Cc2ccc(F)cc2)S(=O)(=O)c2ccc3c(c2)OCCO3)c(C)n1C	-0.8	0.1	?	20608*	-3.7	-2.7
O=C(CNC(=O)c1ccc(Cl)cc1)NCc1ccccn1	4.4	-0.8	-0.8	4091	-3.4	1.6
CN1CCC(N2CCN(C3CN(Cc4ccccc4)S(=O)(=O)C3)CC2)CC1 (stereo not drawn)	.	.	-1.4	5684	-3.7	-3.8
CC(C)(C)c1ccc(-c2nnc(SCC(=O)O)n2N)cc1	-3.7	0.5	1.5	22213*	3.2	-2.5
NC(=O)c1sc2nc(-c3ccccc3)ccc2c1N	11.8	-0.1	0.3	4010	-25.1	17.8
COc1cc(-c2nnc3sc(-c4ccco4)nn23)cc(OC)c1OC	-8.0	-0.1	?	23532*	-5.1	-2.2
O=C(Cc1c(O)c2ccccc2[nH]c1=O)N(Cc1ccccc1)Cc1ccccc1	-1.1	?	0.8	22649*	-1.5	-2.8
Cn1cc(-c2nnnn2-c2ccc(Cl)cc2)c(C(F)(F)F)n1	1.1	-0.4	0.7	23367*	1.1	-0.8
O=C(O)c1ccc2nc(-c3ccco3)c(-c3ccco3)nc2c1	-5.2	3.6	-1.4	2572	-1.3	-2.1
CC(C)CCP(=O)(O)c1ccccc1	-0.5	0.7	0.8	22957*	3.3	2.4
CC(=O)N1CCN(C(=O)c2ccc(-n3c(C)ccc3C)cc2)CC1	10.6	1.3	-0.5	2070	-8.4	-3.3
O=C(C[C@H]1C/C=C\CCC(=O)OC[C@H]2CCCN2C1=O)NCCO	8.2	-0.5	0.0	3325	2.4	-1.2
CCCCCc1cc(OC)cc2c1C(=O)OC(C)(C)O2	9.2	72.4*	0.3	3684	1.1	-2.4
O=C(O)c1ccc([N+](=O)[O-])c2c1C(=O)c1ccccc1C2=O	2.6	-0.4	?	20562*	?	-49.2
CCn1c(-c2cc(-c3cccc(OC)c3)nc3ccccc23)n[nH]c1=S	-3.5	5.6	2.0	19974*	1.9	-3.9
Cc1nnc(SCC(=O)c2ccc(S(=O)(=O)N3CCOCC3)cc2)n1-c1ccccc1	6.8	-0.9	?	24041*	-5.5	-2.5
O=c1c2ccccc2nc(-c2ccoc2)n1-c1ccccc1	-0.1	-0.8	?	20668*	-0.6	-1.4
CCn1c(O)c(C=Nc2ccc(N3CCOCC3)cc2)c(=O)n(CC)c1=S	-241.2	4.8	2.6	9832	1.9	10.0
CS(=O)(=O)N(CC(=O)N1CCCC1)c1ccc2c(c1)OCCO2	2.4	2.0	5.0	21840*	4.4	0.6
CCN(CC)C(=O)c1cc2cc(Br)ccc2oc1=O	5.0	-0.7	?	22173*	3.1	-8.8
Cc1cccc2cc(CN(Cc3ccco3)C(=O)c3cccs3)c(=O)[nH]c12	6.1	-1.8	-0.1	2462	-4.2	-3.0
COc1ccc(C(=O)CN2CCN(CCN3C(=O)c4cccc5cccc(c45)C3=O)CC2)cc1	8.4	-0.4	0.3	4804	1.6	3.0
COC(=O)[C@@]1(C)[C@H]2C(=O)N(Cc3ccccc3)C(=O)[C@H]2[C@H]2CN=C(SCc3ccc(C)cc3)N21	-1.3	-0.3	0.3	3621	-0.1	2.2
Cc1ccc(OC(C)C(=O)N2CCCc3ccccc32)cc1 (stereo not drawn)	-1.0	-0.5	?	17127*	-7.8	-7.1

Source: PubChem
